Results published in PubChem BioAssay (EPA / NIEHS).
Where “and” joins values, the source holds several entries; their conditions need not be identical. Equal values may be shown once. Inconclusive results are not listed. The source holds several records for some structures; these can differ, active in one and inactive in another. Calls of active or inactive are those of the source. The calls were made as follows, unless noted: active = hit-call score of the fitted dose curve at least 0.9, where 1 is the maximum; inactive = score below 0.9.

How the values were obtained:
[1] = BSK_BT_PBMCCytotoxicity: PBMC Cytotoxicity Assessment in the BioMAP Diversity Plus: BT Assay (AID 2284225); conditions: primary human B cells with PBMC;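 also: PBMC viability measured by Alamar Blue dye reduction fluorescence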
In short: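 Primary human co-culture of B cells and PBMC, pre-dosed 1 h then activated with SEB and TSST-1. Cytotoxicity is taken from Alamar Blue dye reduction, added for 6 h at the end of a 90 h incubation.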

[2] = read-out: Secreted IgG (sIgG), gene 3500; experiment: BSK_BT_sIgG: BioMAP Diversity Plus: BT Assay for Secreted IgG (sIgG) Biomarker Activity (AID 2284226); conditions: primary human B cells with PBMC
In short: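 In this multiplexed co-culture system, ELISA quantifies sIgG 24 h post-treatment. Endpoint analysis uses positive fitting direction, DMSO negative control.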

[3] = read-out: Interleukin 6 (IL6), IL6 (gene 3569); experiment: BSK_BT_xIL6: BioMAP Diversity Plus: BT Assay for Interleukin 6 (IL6) Biomarker Activity (AID 2284228); conditions: primary human B cells with PBMC
In short: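 B cells and peripheral blood mononuclear cells (human primary co-culture) were dosed with chemical, and after 24 h IL-6 released into the medium was measured by Luminex xMAP. Responses were analysed as gain of signal over DMSO control.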

[4] = read-out: Interleukin 17A (IL17A), IL17A (gene 3605); experiment: BSK_BT_xIL17A: BioMAP Diversity Plus: BT Assay for Interleukin 17A (IL17A) Biomarker Activity (AID 2284229); conditions: primary human B cells with PBMC
In short: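 Secreted IL-17A was the measured endpoint, read by Luminex xMAP multiplex in supernatants of a human B cell/PBMC co-culture harvested 24 h after chemical dosing. Signal increase relative to DMSO defined activity.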

[5] = TAMU_PeakParms_SingleDonor1434_Chronotropy: Texas A&M University (TAMU) 1.5-hr Human Induced Pluripotent Stem Cell (iPSC)-derived Cardiomyocytes Calcium (Ca+2) Flux Assay for Cardiotoxicity: Chronotropy (changes in peak frequency) (AID 2284217); conditions: actives raise or lower the signal
In short: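 Using fluorescent Ca2+ flux, average beats per second are measured in human iPSC-derived cardiomyocytes treated 90 min (0.5% DMSO vehicle, 0.2–100 uM). Non-beating data points are removed; activity is modeled in both directions relative to DMSO controls.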

[6] = IUF_NPC1b_proliferation_BrdU_72hr: Leibniz Research Institute for Environmental Medicine (IUF) 72-hour Neural Progenitor Cell Bromodeoxyuridine (BrdU) Proliferation Assay (NPC1b) (AID 2284207)
In short: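 Neural progenitor spheres of human fetal origin are treated for three days; BrdU added for the last 16 h is quantified by luminescence ELISA, with DMSO as baseline and EGF/FGF omission as positive control.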

[7] = IUF_NPC1a_proliferation_area_72hr: Leibniz Research Institute for Environmental Medicine (IUF) 72-hour Neural Progenitor Cell Proliferation Area Assay (NPC1a) (AID 2284208)
In short: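 Spheres of 0.3 mm are plated singly in growth-factor medium and exposed from day 0. After three days at 37C and 5% CO2, sphere area is measured by phase contrast imaging, with activity referenced to DMSO.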

[8] = IUF_NPC1_viability_72hr: Viability Assessment at 72 hours in the Leibniz Research Institute for Environmental Medicine (IUF) Neural Progenitor Cell Proliferation Assay (NPC1) (AID 2284209)
In short: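 Three-day continuous exposure of human neural progenitor spheres under EGF/FGF-driven proliferation; cell viability scored by alamar blue signal versus DMSO.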

[9] = CCTE_Mundy_HCI_Cortical_Synap_Neur_Matur_NeuriteSpotCountPerNeuriteLength: CCTE's Synaptogenesis and Neurite Maturation Assay in rat cortical cells for Neurite Spot Count per Neurite Length, Mundy Lab (AID 2284210)
In short: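 Neurite-associated synapse density (synaptophysin puncta per unit neurite length) is measured by fluorescence high-content imaging in rat cortical cultures treated from DIV 7 and fixed at DIV 12, with DMSO as negative control.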

[10] = CCTE_Mundy_HCI_Cortical_Synap_Neur_Matur_BPCount: CCTE's Synaptogenesis and Neurite Maturation Assay in rat cortical cells for Branch Point Count, Mundy Lab (AID 2284211)
In short: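 In this multiplexed morphology assay, cortical cells from rat receive chemicals at DIV 7 and are fixed at DIV 12, then immunostained and imaged; branch points are counted, with DMSO as baseline.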

[11] = CCTE_Mundy_HCI_Cortical_NOG_NeuriteCount: CCTE's Neurite Outgrowth Assay in rat cortical cells for Neurite Count, Mundy Lab (AID 2284212);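 also: cells fixed about two days after chemical exposure began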
In short: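 Rat cortical primary cells; compound added 2 h post-plating, 1/10 dilution of working solution. Anti-betaIII-tubulin/AF488 ICC; ArrayScan neurite count vs DMSO.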

[12] = CCTE_Mundy_HCI_Cortical_NOG_NeuriteLength: CCTE's Neurite Outgrowth Assay in rat cortical cells for Neurite Length, Mundy Lab (AID 2284213);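 as to AC50: neurites imaged about 48 to 50 h after chemical exposure began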
In short: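 First, rat primary cortical cells were plated and, 2 h later, given test chemical as a 1/10 dilution. Finally, βIII-tubulin immunostaining enabled automated imaging of neurite length.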

[13] = CCTE_Mundy_HCI_Cortical_Synap_Neur_Matur_NeuriteLength: CCTE's Synaptogenesis and Neurite Maturation Assay in rat cortical cells for Neurite Length, Mundy Lab (AID 2284214)
In short: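 DMSO-normalised neurite length, from high-content imaging of anti-MAP2-stained rat cortical cells fixed at DIV 12. Glia were suppressed with AraC (DIV 5) before chemical exposure from DIV 7.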

[14] = CCTE_Mundy_HCI_Cortical_Synap_Neur_Matur_NeuriteSpotCountPerNeuron: CCTE's Synaptogenesis and Neurite Maturation Assay in rat cortical cells for Neurite Spot Count per Neuron Count, Mundy Lab (AID 2284215)
In short: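 Rat cortical primary cultures; AraC DIV 5 to arrest glia; dosing + media change DIV 7; fixed DIV 12. Anti-MAP2/anti-synaptophysin, Hoechst nuclei; HCI puncta count per neuron, positive fitting direction vs DMSO.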

[15] = CCTE_Mundy_HCI_Cortical_Synap_Neur_Matur_SynapseCount: CCTE's Synaptogenesis and Neurite Maturation Assay in rat cortical cells for Synapse Count, Mundy Lab (AID 2284218)
In short: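 Endpoint: synapses/neuron by HCI (synaptophysin puncta on MAP2-labelled neurites, Hoechst nuclei). Rat primary cortical cells, AraC DIV 5, dosed DIV 7, fixed DIV 12; DMSO negative control.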

[16] = CCTE_Mundy_HCI_Cortical_Synap_Neur_Matur_NeuriteCount: CCTE's Synaptogenesis and Neurite Maturation Assay in rat cortical cells for Neurite Count, Mundy Lab (AID 2284222);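 also: exposure from day 7 to day 12 in vitro with readout at day 12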
In short: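 In this multiplexed morphology readout, rat primary cortical neurons are fixed at DIV 12 following dosing at DIV 7 and stained for MAP2, synaptophysin and nuclei. High-content image analysis yields neurite count.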

[17] = CCTE_Mundy_HCI_Cortical_Synap_Neur_Matur_CellBodySpotCount: CCTE's Synaptogenesis and Neurite Maturation Assay in rat cortical cells for Cell Body Spot Count, Mundy Lab (AID 2284223)
In short: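 Rat cortical neurons; AraC @ DIV 5; dose + media change DIV 7; fix DIV 12; anti-MAP2/anti-synaptophysin IF, Hoechst; HCI count of soma synaptophysin puncta/neuron; DMSO = negative control.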

[18] = UKN2_HCS_IMR90_neural_migration: University of Konstanz (UKN) Leist Lab Neural Crest Cell Migration Assay in human induced IMR90 Pluripotent Stem Cells (UKN2) (AID 2284204); conditions: actives raise or lower the signal
In short: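 Using a 96-well stopper format with PLO/laminin/fibronectin coating, neural crest cells from iPSC migrate in cytokine-supplemented N2-S medium; after 24 h, chemicals are applied for a further 24 h, then cells are imaged after dye staining.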

[19] = UKN4_HCS_LUHMES_neurite_outgrowth: University of Konstanz (UKN) Leist Lab Neurite Outgrowth Assay in human LUHMES cells (UKN4) (AID 2284206); conditions: actives raise or lower the signal
In short: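 Neurite area in dopaminergic-model LUHMES neurons is measured by high-content imaging of calcein-AM after 24 h treatment starting shortly after day-2 replating; Hoechst staining tracks viability.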

[20] = CCTE_Mundy_HCI_hNP1_Pro_ResponderAvgInten: CCTE's Proliferation Assay in human neuroprogenitor cells, Mundy Lab (AID 2284224; active = hit-call score of the fitted dose curve at least 0.9, where 1 is the maximum;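 also: human neural progenitor cells hNP1 derived from WA09 embryonic stem cells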)
In short: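 Human neuroprogenitors (hNP1, WA09 lineage) receive test chemical after 40 to 44 hours of attachment. A four-hour BrdU pulse begins twenty hours later, followed by fixation and high content imaging; signal is referenced to DMSO controls.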

Measured: AC50

C=CC(=O)OCC(Br)CBr (stereo not drawn)
active: [1] 20.5 µM | [2] 7.95 µM | [3] 12.9 µM | [4] 7.7 µM

c1ccc(-c2ccccn2)nc1
inactive: [1] | [3] | [4]
active: [2] 20 µM

COCc1c(C(C)C)nc(C(C)C)c(/C=C/[C@@H](O)C[C@@H](O)CC(=O)O)c1-c1ccc(F)cc1
inactive: [1]
active: [2] 0.0231 µM | [3] 0.494 µM | [4] 0.312 µM

C=CC=CC=CCCCCC
inactive: [1] | [4]
active: [2] 7.13 µM | [3] 6.43 µM

c1ccc2c(c1)ccc1cc3c(ccc4ccccc43)cc12
inactive: [1] | [2] | [4]
active: [5] 50 µM | [3] 3.57 µM and 15 nM

CC1(C)S[C@@H]2[C@H](NC(=O)COc3ccccc3)C(=O)N2[C@H]1C(=O)O
not listed: [1] | [2] | [3] | [4] | [5] | [18] | [19] | [20]
inactive: all other assays above

CCCCC/C=C\C/C=C\CCCCCCCC(=O)OC
active: [1] 24.3 µM | [2] 20 µM | [3] 24.8 µM | [4] 23.8 µM

CCCCC(CC)COC(=O)c1ccccc1O (stereo not drawn)
inactive: [1] | [3] | [4]
active: [2] 7.14 µM

C=CCOCC(O)CCl (stereo not drawn)
inactive: [1] | [3] | [4]
active: [2] 20 µM

C/C=C\C/C=C/CCCCCCCCOC(C)=O
active: [1] 20 µM | [2] 17 µM | [3] 15.2 µM | [4] 15.1 µM

CC(C)(c1cc(Br)c(OCCO)c(Br)c1)c1cc(Br)c(OCCO)c(Br)c1
active: [2] 8.71 µM | [3] 16.2 µM | [4] 20.8 µM
inactive: [1]

COc1ccc2nc(N)sc2c1
inactive: [1] | [2] | [3] | [4]

C#CC1(O)CC[C@H]2[C@@H]3CCC4=CCCC[C@@H]4[C@H]3CC[C@@]21C (stereo partly drawn)
active: [1] 34.3 µM | [2] 10.7 µM | [3] 28.1 µM | [4] 14.5 µM

CCOc1nc(F)cc2nc(S(=O)(=O)Nc3c(Cl)cccc3C(=O)OC)nn12
inactive: [1] | [2] | [3] | [4]

CC1OC1C1CCC2(C)OC2C1 (stereo not drawn)
inactive: [1] | [2] | [3] | [4]

c1ccc2c(c1)ccc1ncccc12
active: [3] 1.14 µM
inactive: [1] | [2] | [4]

CCCCCCCCc1ccc(Nc2ccc(CCCCCCCC)cc2)cc1
inactive: [1] | [2] | [3] | [4]

C=CCOc1c(Br)cc(Br)cc1Br
inactive: [1] | [2] | [3] | [4]

CCCCCCCCCCCCCCCC[N+](C)(C)CC
active: [1] 6.46 µM | [2] 0.0956 µM | [3] 13.4 µM | [4] 1.63 µM

O=C(Nc1ccccc1SSc1ccccc1NC(=O)c1ccccc1)c1ccccc1
active: [1] 6.24 µM | [2] 4.59 µM | [3] 13.2 µM | [4] 5.93 µM

O=c1c2ccccc2oc2ccccc12
active: [2] 11.7 µM
inactive: [1] | [3] | [4]

CCO[Si](CCCN=C=O)(OCC)OCC
inactive: [1] | [2] | [3] | [4]

N#[N+]c1ccc2c(S(=O)(=O)[O-])cccc2c1O
inactive: [1] | [2] | [3] | [4]

Nc1ncn([C@@H]2O[C@H](CO)[C@@H](O)[C@H]2O)c(=O)n1
active: [19] 13 µM | [6] 0.253 µM | [12] 7.87 µM | [20] 8.32 µM
inactive: [18] | [7] | [8] | [9] | [10] | [11] | [12] | [13] | [14] | [15] | [16] | [17]

O=C(Cl)c1cc(C(=O)Cl)cc(C(=O)Cl)c1
active: [1] 28 µM | [2] 14.6 µM | [3] 27.6 µM | [4] 15.4 µM

CCCCNc1ccc(NCCCC)c2c1C(=O)c1ccccc1C2=O
inactive: [1] | [2] | [3] | [4]

S=C(NC1CCCCC1)NC1CCCCC1
inactive: [1] | [3] | [4]
active: [2] 20 µM

CC(C)C(=O)C(C)C
inactive: [1] | [2] | [3] | [4]

O=Nc1ccc(O)cc1
inactive: [1] | [2] | [3] | [4]

O=C(O)CCCC[C@@H]1SC[C@@H]2NC(=O)N[C@@H]21
inactive: [5]

N[C@H]1C(O)O[C@H](CO)[C@H](O)[C@@H]1O (stereo partly drawn)
inactive: [9] | [10] | [11] | [12] | [13] | [14] | [15] | [16] | [17] | [20]
